# Compounds with a hit are over-represented: about 2.1% of the library has one in this group of screens.
# NRP1-CendR mod – alters CendR peptide binding to human NRP-1; O14786; FAM-RPARPAR peptide binding to NRP-1, fluorescence polarization; inhibition, % at 25 µM; hit rate 0.85% among 360,000; AID 602438;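 active = inhibition or corrected inhibition above about 18%, plus a signal ratio from 0.5 to 1.5, limit read from the data, passing the limit was not always enough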
# eIF4H inh – inhibitors of RNA binding by human eIF4H; Q15056; eIF4H fluorescence polarization binding assay; inhibition, % at 35 µM; hit rate 0.94% among 290,000; AID 2012;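 note: calls also rest on retests at 20 µM and on dose response follow-up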
# PABP1 MLLE inh – blocks PAM2 peptide binding to the PABP1 MLLE domain. P11940. GST-MLLE / FITC-PAM2 fluorescence polarization. AID 588489. hit rate 0.36% among 360,000. inhibition, % at 20 µM; in the data active = inhibition above about 35%, passing the limit was not always enough;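 note: plate controls were DMSO wells with GST-MLLE for no effect and wells lacking GST-MLLE protein for full effect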
# Target sequence (P11940 whole entry, looked up, the tested form may be a part): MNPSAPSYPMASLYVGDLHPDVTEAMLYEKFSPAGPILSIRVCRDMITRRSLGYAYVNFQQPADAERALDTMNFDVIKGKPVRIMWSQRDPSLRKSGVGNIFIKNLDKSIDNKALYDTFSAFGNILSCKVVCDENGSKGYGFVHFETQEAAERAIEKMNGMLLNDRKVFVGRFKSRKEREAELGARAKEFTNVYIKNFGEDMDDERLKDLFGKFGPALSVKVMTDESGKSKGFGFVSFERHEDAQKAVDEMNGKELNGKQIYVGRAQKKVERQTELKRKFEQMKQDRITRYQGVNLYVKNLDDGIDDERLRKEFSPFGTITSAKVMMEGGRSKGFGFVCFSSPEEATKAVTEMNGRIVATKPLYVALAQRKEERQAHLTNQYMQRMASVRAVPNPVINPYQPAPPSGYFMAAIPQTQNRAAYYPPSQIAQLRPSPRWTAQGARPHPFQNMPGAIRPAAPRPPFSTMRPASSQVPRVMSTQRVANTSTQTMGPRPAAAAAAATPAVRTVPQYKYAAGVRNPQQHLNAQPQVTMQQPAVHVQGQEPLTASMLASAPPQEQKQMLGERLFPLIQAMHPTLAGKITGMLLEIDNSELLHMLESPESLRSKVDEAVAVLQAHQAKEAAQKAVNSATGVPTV
# PABP polyA inh – PABP-poly(A) binding inhibition | PABP-poly(A) RNA binding, fluorescence polarization | inhibition, % at 35 µM | hit rate 1% among 290,000 | AID 2014;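 note: calls also rest on retests at 20 µM and on dose response follow-up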
# Starred values were filed as active, the others as inactive; ? = inconclusive; / = no result shown; + = active, no number. Unless noted, the rule behind the calls is not given here.
SMILES,NRP1-CendR mod,eIF4H inh,PABP1 MLLE inh,PABP polyA inh
CCCCCCCCN1[C@@H](CC(C)=O)c2cc(C(F)(F)F)ccc2S1(=O)=O,12.8,/,-25.6,/
CC(C(=O)Nc1nccs1)N1C(=O)c2ccccc2S1(=O)=O (stereo not drawn),0.6,/,-11.0,/
CCN(CC)CCCN1C(=O)CSC1c1ccc([N+](=O)[O-])cc1 (stereo not drawn),-2.2,-14.3,42.4*,7.8
COCCCn1c(SCC(=O)NC2CCS(=O)(=O)C2)nnc1-c1ccc(Cl)cc1 (stereo not drawn),22.7*,/,-4.3,/
CC12CC3(C)CC(C)(C1)CC(C(=O)NC(=S)NC(C)(C)C)(C2)C3,20.3,-0.8,42.6*,-0.1
O=C(CSc1ncn(-c2ccccc2)n1)Nc1nc2c(s1)CCCC2,-23.3,73.6*,19.0,30.6*
COc1ccccc1CNC(=O)c1cc(-c2ccccc2)nn1Cc1cc(C)no1,27.4*,/,1.5,/
COc1ccccc1NC(=O)C1=C(C)NC(=O)NC1c1cc(C)cs1 (stereo not drawn),-1.7,0.6,-3.2,55.5*
COc1ccc2nc(NC(=O)CN3CCOCC3)sc2c1,21.3*,-9.8,2.2,1.2
COc1cc(NCCCC(C)N)c2ncccc2c1 (stereo not drawn),44.2*,/,100.5,/
O=C1c2ccccc2NC(c2cccnc2)N1c1ccccc1F (stereo not drawn),-13.0,2.9,14.3,7.0
Cc1nn(-c2ccccc2)c(N2CCCCC2)c1/C=N/NC(=O)c1ccncc1,7.0,9.1,6.5,-11.2
C[C@H]1NC(=O)[C@@]2(C)[C@@H](c3ccccc3)[C@H]3COc4ccccc4[C@@H]3N2C1=O,25.4*,/,7.4,/
O=C(c1cc(C2CC2)nn1-c1ccccc1)N1CCN(S(=O)(=O)c2ccccc2)CC1,3.1,/,-28.9,/
CCOc1cccc(=O)c2c(C)n(CC(=O)c3ccccc3)c(C)c12,-51.4,52.5,-27.3,38.9
CSc1ccc(C(=O)C2CCCN(S(=O)(=O)N(C)C)C2)cc1 (stereo not drawn),-1.2,-7.8,5.4,-6.2
C/C(=N\Nc1ccc(C(F)(F)F)cn1)c1ccncc1,-3.0,+,1.7,79.9*
O=C(O)c1ccccc1-c1ccc(/C=c2\sc3nc4cc(Br)cnc4n3c2=O)o1,-239.9,77.4*,-125.2,50.6*
COC/C=C/C1=CC2=CC(=O)C(C)(OC(=O)c3cnc4ccccc4n3)C(=O)C2=CN1Cc1ccc(OC)cc1 (stereo not drawn),37.0*,50.1*,5.8,28.9
Nc1c(Cl)cc(C(=O)NC2CC2)cc1Cl,-1.0,/,-5.5,/
COC/C=C/C1=CC2=CC(=O)C(C)(OC(=O)c3cnc4ccccc4n3)C(=O)C2=CN1CC1CC1 (stereo not drawn),29.3*,/,8.8,/
COc1ccc(-c2coc3c(C)c4oc(=O)c(CCC(=O)O)c(C)c4cc23)cc1,-45.1,-1.7,5.2,50.8
CC(=O)Nc1ccc(C(=O)N2CCCCC2c2cc(C(=O)Nc3ccccc3)no2)cc1 (stereo not drawn),-13.9,/,-17.6,/
CC1CCCCN1C(=O)c1c([N+](=O)[O-])cnn1C (stereo not drawn),8.5,-10.7,12.3,-5.4
CC(Cc1ccco1)NC(=O)c1cccc(S(=O)(=O)N(C)C)c1 (stereo not drawn),0.8,-5.1,-6.0,-3.5
SMILES,NRP1-CendR mod,eIF4H inh,PABP1 MLLE inh,PABP polyA inh
CCOC(=O)C1(Cc2cccc(Cl)c2)CCCN(C(=O)CCN2CCCC2=O)C1 (stereo not drawn),-4.6,-2.0,0.7,-6.6
Cc1nc(-c2ccccc2)sc1C(=O)NS(=O)(=O)c1ccc(CN2CCN(c3ccccc3)CC2)cc1,-9.7,/,/,/
C[C@]12C[C@H](O)[C@H]3[C@@H](CCC4=CC(=O)CC[C@@]43C)[C@@H]1CC[C@@H]2C(=O)CO,-2.0,5.2*,0.7,118.4
COc1ccc2c3c(ccc2c1)C(=O)/C(=C/O)CC3,-36.9,/,43.4*,/
COC(=O)C1=C(C(=O)OC)SC(=C2C(=S)C(C)(C)N(C(=O)C3CC3)c3ccccc32)S1,1.3,-14.5,39.5*,0.0
COc1ccc(C(=O)CSc2ccc(-c3ccco3)nn2)cc1,4.3,86.5,18.1,-11.8
Cc1cccc(OCC(=O)NCCCNC(=O)c2ccncc2)c1,16.1,0.0,-4.1,2.5
CC(C)(C)n1nnnc1CN(Cc1ccco1)Cc1cc2cc3c(cc2[nH]c1=O)OCO3,-13.2,49.2,32.4,54.1
CN(Cc1nc(-c2ccccn2)no1)S(=O)(=O)c1ccc(Br)cc1,27.5*,-5.3,18.2,1.9
CCOC(=O)CNC(=O)/C=C/c1ccc2c(c1)OCO2,10.4,-1.1,-4.0,-6.8
COc1ccc(CN2[C@@H](CC(C)=O)c3ccc(/C=C/C(C)=O)cc3S2(=O)=O)cc1,-5.5,/,-10.3,/
COc1ccccc1NC(=O)C1=C(C)NC(=O)NC1c1ccccc1F (stereo not drawn),19.8*,-1.6,-10.6,4.0
COCCN(C(=O)CCc1nnc(Cc2c[nH]c3ccccc23)o1)C(C)C,0.0,-0.5,-7.2,5.1
CN(NC(=O)c1ccco1)c1nc2ccccc2nc1C(F)(F)F,-27.9,+,2.0,57.0*
O=C1/C(=C/c2ccco2)SC(=S)N1CC1CCCO1 (stereo not drawn),-40.3,74.4*,5.2,39.4
CNc1ccc(Br)cc(C(=O)/C=C/c2ccc3c(c2)OCO3)c1=O,-148.6,92.0*,-23.4,48.0*
CCOC(=O)[C@]12CCCC=C1N(Cc1ccco1)C(=O)[C@H](CC(=O)N1CCSCC1)C2,20.0*,/,/,/
Cc1ccc(N2C(=O)CC(Sc3ccccc3C(=O)O)C2=O)c([N+](=O)[O-])c1 (stereo not drawn),-3.2,2.0,37.7*,15.4
CCC1(C)Cc2nc3sc(C(=O)O)c(N)c3cc2CO1 (stereo not drawn),-32.9,12.5*,-5.9,70.8*
COCCCNc1oc(COc2ccc(Cl)cc2Cl)nc1C#N,14.0,-0.8,4.6,7.8
Cc1ccc(Nc2nc(N)nc(COC(=O)C3=COCCO3)n2)cc1,-1.2,/,1.5,/
CC(=O)NC1CC2CCCC(C1)N2C(=O)Nc1cccc(C(C)=O)c1 (stereo not drawn),-7.0,/,4.3,/
O=C1CNC(=O)c2cc(Cl)ccc2N1,1.6,/,4.4,/
O=C(NNC(=O)c1cc2cc(Br)ccc2oc1=O)c1ccc(O)cc1O,-20.7,85.4*,-0.4,4.2*
CC(C)(C)NC(=O)C1(N2C(=O)c3ccccc3C2=O)CCCC1,9.2,/,0.2,/
SMILES,NRP1-CendR mod,eIF4H inh,PABP1 MLLE inh,PABP polyA inh
Cc1cccc(N(C)C(=O)CCS(=O)(=O)c2cc3c(cc2Cl)NC(=O)CO3)c1,0.8,-14.4,39.3*,-3.1
COc1ccccc1N1CCN(C2CCCN(C(=O)CN3CCCCC3=O)C2)CC1 (stereo not drawn),20.2*,-5.7,6.2,13.4
O=S1(=O)CCOCCN1Cc1ccccc1,15.0,8.7,7.8,3.3
O=C(Nc1nnc(C2CCCCC2)s1)C1CC(=O)N(c2ccccc2)C1 (stereo not drawn),0.9,-3.3,10.8,-6.2
COc1ccc(CN2CCC[C@]3(N[C@H](c4ccc(C(F)(F)F)cc4)[C@@H]4C(=O)N(Cc5ccccc5)C(=O)[C@@H]43)C2=O)cc1,-3.3,/,0.3,/
COc1ccccc1C(=O)NC(=O)CSc1nncn1C,26.2*,/,6.8,/
COc1cc(/C=C2\SC(=S)N(c3cccnc3)C2=O)ccc1O,-41.2,71.4*,-36.0,-8.6
CC(CN1CCCCC1)C(=O)NNC(=O)C12CC3CC(CC(C3)C1)C2 (stereo not drawn),3.8,1.7,4.5,8.1
Cc1ccc(C)c(NS(=O)(=O)c2ccc3[nH]c(=O)oc3c2)c1,6.8,?,-7.0,41.9*
